Source: PubChem
Hits are enriched below; roughly 6.7% of the tested compounds scored in any of these assays.
KB-3-1 cytotox: KB-3-1 parental cell cytotoxicity. KB-3-1 viability, CellTiter-Glo ATP luminescence, 72 h. Potency, µM (highest dose often 46.1 µM), usual class: cytotoxic. 1.4% of 400,000 active; note: % is set by controls: 0 for no effect and ±100 for the full control effect; nearly all actives have a fitted effect of over 60% in size
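Using CellTiter-Glo luminescence, growth of non-resistant KB-3-1 adenocarcinoma cells is assessed 72 h after pin-tool compound addition at 37 °C. Normalized responses across the concentration series yield fitted curves.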
SW480 rerep: DNA re-replication induction in SW480 cells. SW480 DNA re-replication, Hoechst DNA content imaging, 48 h. 1.8% of 340,000 active. Potency, µM (doses to about 46.1 µM), inactives show top-dose re-replication activation, actives largely listed as activators. AID 624297; note: % of control where 0% means no effect; nearly all actives have a fitted effect of over 55% in size
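Hoechst fluorescence of nuclei (405 nm excitation, 500-530 nm emission) measured by plate-scanning imager after 48 hr compound exposure at 37 C; re-replication scored as increased number of nuclei with elevated intensity.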
PINK1 modulator: PINK1 expression modulation | 0.2% of 410,000 active | PINK1 immunofluorescence, high-content cytometry, 24 h | AID 624263 | Potency, µM (series often up to 76.6 µM), for the others: top-dose activation (PINK1 increase), most hits filed as activators; active = well fitted activation curve with a large enough effect; inconclusive = small, poorly fitted or top-dose-only effect; cell line not stated here; note: % of control where 0% means no effect; nearly all actives have a fitted effect of over 65% in size
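Stable cell line treated 24 h with compounds at 5 concentrations (CCCP controls), then fixed and immunostained for PINK1 plus nuclear and cell stains; PINK1 immunofluorescence quantified by laser-scanning microplate cytometry.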
MCF10A rerep: induces DNA re-replication in MCF 10a normal breast cells. MCF 10A DNA re-replication, Hoechst nuclear intensity, 48 h. 2.9% of 350,000 active. AID 624296. Potency, µM (highest dose often 46.1 µM), without a hit: top-dose activity, positive = re-replication, most hits filed as activators; note: % of control where 0% means no effect; nearly all actives have a fitted effect of over 50% in size
KB-V1 MDR tox: kills drug-selected multidrug resistant KB-V1 cells; KB-V1 MDR cells viability, CellTiter-Glo, 72 h; 3.4% of 400,000 active; Potency, µM (top dose mostly 46.1 µM), most hits filed as cytotoxic; note: % is set by controls: 0 for no effect and ±100 for the full control effect; nearly all actives have a fitted effect of over 60% in size
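Cytotoxicity toward P-gp-expressing KB-V1 cells was determined as loss of CellTiter-Glo luminescence after 72 h at 37 degrees C. Compounds were tested in quantitative HTS format across a concentration range, with curves fitted to normalized data.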
Starred values were filed as active, the others as inactive; i = inactive; ? = inconclusive; . = not tested or not shown; ! = not active in a repeat; [ ] = remark or other dose. Unless noted, calls come from the whole dose curve; as a rule, active = well fitted curve in the direction sought with a large enough effect; inconclusive = small, poorly fitted or top-dose-only effect, or another doubt; inactive = no such curve, though single readings can be large; an effect the other way counts as inactive or inconclusive. Potency is the fitted concentration of half-maximal effect.

SMILES | KB-3-1 cytotox | SW480 rerep | PINK1 modulator | MCF10A rerep | KB-V1 MDR tox
CC1=C(C)/C(=N/OC(=O)c2cccc([N+](=O)[O-])c2)C=CC1=O | i | 8.2µM* | -4.6% | 8.2µM* | i
CCN(CC)c1ccc2c(Cl)c(Br)c(=O)oc2c1 | ? | ? | -1.5% | ? | ?
CC(=O)c1ccccc1-c1ccc2c(c1)CC(CNC(=O)c1ccnc(Cl)c1)O2 (configuration not stated) | . | . | 1.6% | . | .
COc1ccccc1-c1ccnc(-n2ncc(C(=O)N(C)C(C)c3nc(C)cs3)c2C2CC2)n1 (configuration not stated) | . | . | 0.2% | . | .
Cc1oc(-c2ccccc2F)nc1CN1CCC(C(=O)NC2CCCc3ccccc32)CC1 (configuration not stated) | i | 3.4% | -3.4% | 14.3% | 8.2µM*
CC1(C(=O)NS(=O)(=O)c2ccc(Cl)s2)CCN1C(=O)C1(c2ccc(Cl)cc2)CCC1 (configuration not stated) | i | . | -0.7% | . | i
COCCCNC(=O)c1ccc2c3c(onc13)-c1ccccc1C2=O | ? | 2.3% | -2.3% | ? | ?
Cc1ccccc1NC(=S)NCc1ccc2[nH]c3c(c2c1)CCCC3 | i | ? | 9.8% | 6.51µM* | i
COc1ccc(C2C=C(c3ccccc3)Nc3nc(NC(=O)/C=C/c4ccc(Cl)cc4)nn32)cc1 (configuration not stated) | i | . | 1.2% | . | i
COc1ccc(-c2ccc3oc(-c4ccc(OC)cc4)c(C#CCO)c3c2)cc1 | i | 25.9µM* | 6.4% | ? | i
CCOC(=O)C1=CCN(S(=O)(=O)c2ccccc2F)C1c1ccccc1 (configuration not stated) | i | . | -0.1% | . | i
Cc1ccc(O)c(C(=O)c2cnc3c(c2)CN(C)C(=O)N3)c1 | ? | ? | 8.0%[38.3 µM] | ? | 7.94µM*
CC[C@@]12CCCN3CCc4c(n(c5ccccc45)C(=O)C1)[C@H]32 | . | 11.4µM* | . | ? | .
CCOCc1cc(CN2CCN(c3cccc(Cl)c3)CC2)c(O)c2ncccc12 | . | . | 1.6% | . | .
Cc1ccc(NC(=O)c2cc(S(=O)(=O)N3CCOCC3)c(Br)s2)cc1 | ? | 2.1% | -2.2% | 1.1% | 23.1µM*
C/C(N)=C(/C#N)C(=O)CSc1nnc(COc2cc(C)ccc2C)o1 | i | 19.9% | . | 18.4µM* | i
Cc1ccc(Cl)c(Nc2ccccc2C(=O)O)c1Cl | i | -8.7% | -0.3% | 26.6µM*! | i
Cc1ccc(CN2CCC(C3(c4ccccn4)NC(=O)N(CC4CCCO4)C3=O)CC2)cc1C (configuration not stated) | . | . | 2.1% | . | .
CC1=C(C(=O)Nc2ccc(C(=O)NC(C)c3ccccc3)cc2)SCCO1 (configuration not stated) | ? | -2.6% | -0.8% | 0.2% | i
CC(=O)C(Cc1ccccc1)NC(=O)COC(=O)c1cc(S(=O)(=O)N2CCOCC2)ccc1F (configuration not stated) | i | . | 1.0% | . | i
Cc1cc(C)n(CC(=O)N2CCC(n3c(C(C)C)nc4cccnc43)CC2)n1 | . | . | -0.7% | . | .
O=C(NCc1ccco1)c1cnn2c(C(F)F)cc(-c3ccccc3)nc12 | i | 17.5% | 9.5% | 8.2µM* | i
Cc1cc(C)cc(OC(C)C(=O)Nc2nonc2-c2ccc(Br)cc2)c1 (configuration not stated) | i | . | 15.8µM* | . | i
C#CCSc1nc2ccccc2c(=O)n1CC=C | ? | . | 0.4% | . | ?
O=C(CNc1ccc2ccccc2c1)N/N=C/c1ccc([N+](=O)[O-])o1 | ? | ? | 21.8% | 1.8% | i
SMILES | KB-3-1 cytotox | SW480 rerep | PINK1 modulator | MCF10A rerep | KB-V1 MDR tox
C/C(=N\NC(=O)CCCNc1ccc(C)cc1)c1ccccn1 | i | ? | -1.8% | ? | 6.51µM*
CC(C)(C)C1C/C(=C/c2ccccn2)C(=O)/C(=C/c2ccccn2)C1 (configuration not stated) | ? | 0.411µM* | -0.7% | ? | ?
Clc1cccc(-c2ccc(/C=N/n3cnnc3)o2)c1Cl | 6.51µM* | -2.8% | -2.4% | 0.7% | 1.64µM*
Cc1ccc(-c2ccccc2)n1-c1ccc(C(=O)O)cc1 | i | 6.0% | -0.5% | ? | i
COc1ccc(-c2csc(NC(C)=O)n2)cc1OC | i | -19.4% | -1.0% | 0.3% | i
COc1ccccc1N1CCN(Cc2ccc(O)c3ncccc23)CC1 | 5.17µM* | ? | -1.4%[38.3 µM] | ? | ?
O=c1[nH]c(NCCO)c(N=Cc2ccccc2)c(=O)[nH]1 | i | 2.31µM* | 1.2% | ? | i
C=CCn1c(=S)[nH]c2scc(-c3ccc(C)o3)c2c1=O | i | ? | 0.1% | 16.4µM* | i
COc1cc(NS(=O)(=O)c2ccc(C)cc2)c2ncccc2c1 | 9.2µM* | 3.66µM* | 6.0% | 23.6% | ?
CCCCN(CCCC)C(=O)CSc1nnc2n(C)c(=O)c3c4c(sc3n12)CCCC4 | ? | 1.0% | -0.5% | -10.2% | 23.1µM*
Cc1nc2cc(NC(=O)c3ccc(Cl)cc3)ccc2n1C | i | ? | 2.1% | -2.4% | i
CCn1c(-c2cc3ccccc3cc2O)n[nH]c1=S | ? | 3.5% | -5.0% | 3.8% | 20.6µM*
CCCCCCCCNc1ncnc2ccccc12 | 0.651µM* | ? | 19.1%[38.3 µM] | 18.6% | 0.184µM*
O=S(=O)(c1ccc2ccccc2c1)N1CCN(C2CCN(Cc3ccccc3)CC2)CC1 | i | -4.4% | -43.5%[38.3 µM] | 0.9% | 7.31µM*
Cc1ccc2cc(C#N)c(N3CCCN(C(=S)NCCCN(C)C)CC3)nc2c1 | ? | 23.1µM* | -0.6% | 3.66µM* | i
Cc1ccc(NC(=O)C2CCCN(c3ncccn3)C2)cc1C (configuration not stated) | i | -7.8% | -0.6% | 14.0% | i
Cc1ccc(CN(Cc2cc3cc(C)ccc3[nH]c2=O)Cc2nnnn2Cc2ccccc2)cc1 | ? | . | -0.8% | . | i
CCOc1ccc(C2C(C(=O)Nc3ccccc3)=C(C)Nc3nc(-c4ccccc4)nn32)cc1OC (configuration not stated) | i | . | 6.4% | . | i
CCN1CCN(c2ccc(S(=O)(=O)N3CCCCC3)cc2NC(=O)c2ccc(F)cc2)CC1 | i | ? | 3.8% | 7.31µM* | i
O=C(Nc1nnc(-c2ccc(F)cc2)o1)c1cc(Cl)sc1Cl | ? | 28.7% | 0.7% | 1.03µM* | i
O=C(Cn1ncc(Cl)c(Cl)c1=O)N1CCc2ccccc21 | ? | -2.2% | -2.5% | 10.3µM* | ?
